Results reported in PubChem BioAssay (NCI).
Compounds without any hit were thinned out: in the full panel of roughly 79,000, 15% have a hit. Unmarked numbers belong to inactive results. The source made the active and inactive calls. Rule as the data show it: active = growth inhibition above about 70%; inactive = the rest.

How the values were obtained:
[1] = NCI Yeast Anticancer Drug Screen. Data for the rad50 strain (AID 155);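 also: 0% = growth of vehicle-only cultures of the same strain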; settings: S. cerevisiae rad50 strain growth inhibition, hits give high values
Outline: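 Relative growth inhibition (compound vs vehicle) was measured in yeast with a defined repair-gene alteration.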

[2] = NCI Yeast Anticancer Drug Screen. Data for the mec2-1 strain (AID 157); settings: S. cerevisiae mec2-1 strain, hits give high values
Outline: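 Strain: mec2-1 (DNA repair/cell cycle alteration). Compound exposure, then growth measured; inhibition expressed relative to vehicle.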

[3] = NCI Yeast Anticancer Drug Screen. Data for the sgs1 mgt1 strain (AID 161);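 also: 0% = growth of cultures given vehicle only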; settings: S. cerevisiae sgs1 mgt1 strain, hits give high values
Outline: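 Read-out: growth inhibition vs vehicle controls. Cells: mutant yeast strain deficient in DNA damage repair.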

[4] = NCI Yeast Anticancer Drug Screen. Data for the bub3 strain (AID 167); settings: S. cerevisiae bub3 mutant strain, hits give high values
Outline: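 Screening used yeast with an engineered genetic alteration affecting cell cycle control. Compound-exposed cultures were compared with vehicle cultures, and reduced growth was taken as inhibition.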

[5] = NCI Yeast Anticancer Drug Screen. Data for the mlh1 rad18 strain (AID 175); settings: S. cerevisiae mlh1 rad18 strain growth inhibition, hits give high values
Outline: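 Read-out is yeast growth inhibition, calculated against vehicle-only controls. The compound was applied to a strain engineered with DNA damage repair alterations.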

[6] = NCI Yeast Anticancer Drug Screen. Data for the cln2 rad14 strain (AID 165);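 also: 0% = growth equal to vehicle treated cultures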; settings: S. cerevisiae cln2 rad14 strain, hits give high values
Outline: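 Compounds are applied to the cln2 rad14 yeast strain, and growth is then compared with that of vehicle-treated cultures to give inhibition.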

[7] = at 5.0 µM (retest, dose inferred, filed as 0.5)
[8] = at 50.0 µM (retest, dose inferred, filed as 5.0)

SMILES | growth inhibition [1, 7] | growth inhibition [1, 8] | growth inhibition ([1]; at 50.0 µM) | growth inhibition [2, 7] | growth inhibition [2, 8] | growth inhibition ([2]; at 50.0 µM) | growth inhibition [3, 7] | growth inhibition [3, 8] | growth inhibition ([3]; at 50.0 µM) | growth inhibition [4, 7] | growth inhibition [4, 8] | growth inhibition ([4]; at 50.0 µM) | growth inhibition [5, 7] | growth inhibition [5, 8] | growth inhibition ([5]; at 50.0 µM) | growth inhibition [6, 7] | growth inhibition [6, 8] | growth inhibition ([6]; at 50.0 µM)
O=C(Nc1ccc(C2=NCCN2)cc1)c1cc(C(=O)Nc2ccc(C3=NCCN3)cc2)cc(C(=O)Nc2ccc(C3=NCCN3)cc2)c1 | 37% | 96% (active) | 99% (active) | 5% | 94% (active) | 99% (active) | 16% | 95% (active) | 98.8% (active) | 23% | 99% (active) | 98.8% (active) | 25% | 98% (active) | 99% (active) | – | – | –
O=[N+]([O-])c1ccc(/C=c2\sc3scc(-c4ccc([N+](=O)[O-])cc4)[n+]3\c2=C/c2ccc([N+](=O)[O-])cc2)cc1 | 99% (active) | 99% (active) | 86.9% (active) | 100% (active) | 99% (active) | 75.5% (active) | 88% (active) | 99% (active) | 97.5% (active) | 99% (active) | 99% (active) | 54.1% | 99% (active) | 99% (active) | 94.6% (active) | 94% (active) | 99% (active) | 69.3%
O=C1OC2(CCCCC2)OC(=O)C1=Cc1ccc([N+](=O)[O-])s1 | 9% | 99% (active) | 56.1% | 6% | 100% (active) | 27.4% | 9% | 99% (active) | 99.8% (active) | – | – | – | 14% | 99% (active) | 30.7% | 4% | 61% | 10%
O=[N+]([O-])c1cc(Cl)cc(C(c2cc(Cl)cc([N+](=O)[O-])c2O)C(Cl)(Cl)Cl)c1O | 52% | 94% (active) | 97.7% (active) | 50% | 98% (active) | 98.4% (active) | 38% | 92% (active) | 98.1% (active) | 33% | 96% (active) | 97.2% (active) | 66% | 96% (active) | 98.3% (active) | – | – | –
CN(CN(C)N=Nc1ccc(Cl)cc1)CN(C)N=Nc1ccc(Cl)cc1 | -14% | 9% | -3.1% | 3% | -8% | -1.75% | – | – | – | 0% | 4% | -0.7% | -12% | 3% | 9.7% | -6% | -2% | 19.9%
CCNC(=O)NNc1ncnc2c1c(-c1ccc(Cl)cc1)cn2-c1ccc(C)cc1 | -10% | 98% (active) | 96.7% (active) | -11% | 98% (active) | 97.7% (active) | 5% | 99% (active) | 98.3% (active) | – | – | – | -17% | 98% (active) | 97.2% (active) | 7% | 97% (active) | 96.5% (active)
CCCCCCCCCCCCCCCCN(C)c1ccc(S(=O)(=O)O)cc1[N+](=O)[O-] | 43% | 67% | 85.5% (active) | 37% | 71% (active) | 89% (active) | 50% | 62% | 90.5% (active) | 60% | 79% (active) | 88.3% (active) | 59% | 73% (active) | 80.1% (active) | 24% | 48% | 68.6%
CNC(=O)c1cccc2c(Nc3ccc(NS(C)(=O)=O)cc3OC)c3cccc(C)c3nc12 | 47% | 93% (active) | 75.8% (active) | 17% | 95% (active) | -0.8% | – | – | – | 19% | 91% (active) | -37.2% | 19% | 86% (active) | -24.5% | 30% | 57% | -0.4%
O/N=C1\c2ccccc2-c2ccc(Cl)cc21 | 6% | 35% | 60.5% | -5% | 34% | 50.5% | 3% | 60% | 87.4% (active) | -4% | 28% | 74.3% (active) | 8% | 36% | 79% (active) | – | – | –
CC(C(O)Cc1ccccc1)N(C)N=Nc1ccc([N+](=O)[O-])cc1 (stereo not drawn) | 35% | 84% (active) | 64.3% | 18% | 59% | 61.6% | 24% | 91% (active) | 85.7% (active) | – | – | – | 51% | 89% (active) | 78.5% (active) | 21% | 86% (active) | 28.3%
Cc1csc2c1C(=O)c1ccsc1C2=O | 54% | 97% (active) | 88.8% (active) | 50% | 99% (active) | 91.5% (active) | 72% (active) | 99% (active) | 92.2% (active) | 86% (active) | 98% (active) | 91.5% (active) | 65% | 99% (active) | 91.1% (active) | 31% | 98% (active) | 90.8% (active)
O=Cc1nc2c3cccnc3ccc2n1Cc1ccccc1 | -4% | 24% | 0.05% | -17% | 8% | -18.8% | -17% | 15% | 35.4% | – | – | – | 8% | 34% | 40.9% | -2% | 5% | 26.7%
NC(CCl)=NCC1C2CC3CC(C2)CC1C3 (stereo not drawn) | 14% | 99% (active) | 87.9% (active) | 11% | 99% (active) | 90.2% (active) | 11% | 99% (active) | 90.8% (active) | – | – | – | 19% | 99% (active) | 89.9% (active) | -3% | 99% (active) | 84.5% (active)
Cc1cc2nc3ccc(N(C)C)cc3nc2cc1N | 42% | 94% (active) | 51.6% | 20% | 89% (active) | 93.8% (active) | – | – | – | 19% | 90% (active) | 94.9% (active) | 42% | 92% (active) | 92% (active) | 29% | 80% (active) | 82.2% (active)
[Cl][Pt+2][Cl].[NH-]CC1(C[NH-])CCCC1 | 28% | 40% | 0.2% | 14% | 19% | 0.9% | 26% | 39% | -26.1% | 19% | 34% | -19.2% | 26% | 72% (active) | -30% | – | – | –
S=P([S][Sn]([S]P(=S)(c1ccccc1)c1ccccc1)([c]1ccccc1)[c]1ccccc1)(c1ccccc1)c1ccccc1 | 22% | 82% (active) | 34.9% | 21% | 73% (active) | 19.6% | 33% | 96% (active) | 91.9% (active) | 24% | 69% | 89.2% (active) | 33% | 92% (active) | 77.8% (active) | – | – | –
CCOC(=O)Nc1cc2c(cn1)[nH]c1ccccc12 | -3% | 46% | -0.8% | 7% | 72% (active) | -12.2% | -1% | 52% | 8.35% | – | – | – | 5% | 86% (active) | 5.3% | 1% | 25% | -0.4%
CCN(CC)CC(O)c1ccnc2c(O)cccc12 (stereo not drawn) | 3% | 40% | 80.2% (active) | 4% | 40% | 20.6% | -2% | 33% | 71.7% (active) | -6% | 42% | 0.1% | 1% | 20% | 51.9% | – | 32% | 11.9%
O=S1Nc2ccccc2S1 (stereo not drawn) | 0% | 18% | 58% | -1% | 33% | 85.2% (active) | – | – | – | -1% | 77% (active) | 98.7% (active) | -1% | 41% | 96.2% (active) | -8% | 37% | 97% (active)
CN1C/C(=C\c2ccccc2)C(=O)C(c2ccccc2)C1 (stereo not drawn) | -1% | 94% (active) | 1.9% | 0% | 95% (active) | 19.9% | 0% | 96% (active) | 28.8% | – | – | – | -1% | 95% (active) | 31.4% | – | – | –
